The source made the active and inactive calls.

Data on eight molecules can be found in PubChem BioAssay.

Assay [1] can be described thus: optical density shifts of acrAB sulA E. coli – strain DRC41, OD650, 48 h, E. coli filamentation inducer project, primary screen (AID 1152).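 Also: E. coli MC1000 strain DRC41 lacking acrAB efflux pump and sulA.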 Particulars: higher = more signal, called active from +8 up or from −8 down.
A short description of assay [2]: probe aLefty1 binding on compound microarray – biochemical, small-molecule microarray, 635/667 nm fluorescence, primary screen (AID 1153).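 Also: score merges spot fluorescence with signal-to-noise ratio from the scanned slide images.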 To be noted: higher = more signal.
Assay [3] in a line: plasmodial surface anion channel blockers, osmotic lysis – cell-based, P. falciparum Indochina, OD700, 1 h, primary screen (AID 1154). Particulars: P. falciparum Indochina infected RBC osmotic lysis, higher = more signal, called active from +8 up or from −8 down.
Assay [4] can be described thus: plasmodial surface anion channel blockers, osmotic lysis – cell-based, P. falciparum Indochina, OD700, 2 h, primary screen (AID 1155).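 Also: lysis reports solute entry through the parasite surface anion channel PSAC.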 Particulars: P. falciparum Indochina infected erythrocytes, higher = more signal, called active from +8 up or from −8 down.
Assay [5] in a line: changes in parasitized red cell lysis, either direction – P. falciparum Indochina, OD700, 3 h, PSAC antagonist project, primary screen (AID 1156). To be noted: P. falciparum-infected erythrocytes, osmotic lysis, higher = more signal, called active from +8 up or from −8 down.
Assay [6] in a line: plasmodial surface anion channel blockers, osmotic lysis – cell-based, P. falciparum Indochina, OD700, 18 h, primary screen (AID 1157). Particulars: P. falciparum Indochina infected erythrocytes, osmotic lysis OD700, 18 h; higher = more signal, called active from +8 up or from −8 down.
Assay [7] is described as follows: S6 kinase pathway phospho-S6 level changes – cell-based, A549, cytoblot, luminescence, serum-stimulated, primary screen (AID 1158).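 Also: serum-stimulated A549 lung adenocarcinoma cells; signal is phosphorylated S6 detected by cytoblot immunostaining with HRP secondary.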 Particulars: 5 h, higher = more signal.
The target in assay [8] is NADPH oxidase 2 (Homo sapiens) (UniProt P04839). Put plainly: compounds shifting NOX2 Amplex Red fluorescence – cell-based, HEK293-NOX2, PMA-stimulated, NOX inhibitor project, primary screen (AID 1159). Also: test concentration not given here. Particulars: 45 min, higher = more signal, called active from +8 up or from −8 down.
Assay [9] has as its target NADPH oxidase 4 (Homo sapiens) (UniProt Q9NPH5). The experiment in a line: compounds shifting NOX4 Amplex Red fluorescence – cell-based, HEK293-NOX4, tetracycline-induced, NOX inhibitor project, primary screen (AID 1160). To be noted: HEK293-NOX4, Amplex Red H2O2 fluorescence, 45 min; higher = more signal, called active from +8 up or from −8 down.
Assay [10] has as its target NADPH oxidase 5 (Homo sapiens) (UniProt Q96PH1). The experiment in a line: compounds shifting NOX5 Amplex Red fluorescence – cell-based, HEK293-NOX5, NOX inhibitor project, primary screen (AID 1161). To be noted: HEK293-NOX5, ionomycin, 45 min, higher = more signal.
A short description of assay [11]: compound effects on lung adenocarcinoma cell viability – A549, calcein-AM fluorescence, 48 h, basal, profiling panel (AID 1162). Also: test concentration not given here. Particulars: higher = more signal.
Assay [12] can be described thus: compound effects on differentiated 3T3-L1 adipocyte viability – cell-based, 3T3-L1 adipocytes, calcein-AM fluorescence, 48 h, basal, profiling panel (AID 1163). Also: test concentration not given here. Particulars: 3T3-L1 adipocytes viability, higher = more signal.
Assay [13] in a line: compound effects on hepatocellular carcinoma cell viability – HepG2, calcein-AM fluorescence, 48 h, basal, profiling panel (AID 1164). Also: test concentration not given here. To be noted: higher = more signal.
Assay [14] in a line: compound effects on multiple myeloma cell viability – MM1S, calcein-AM fluorescence, 48 h, basal, profiling panel (AID 1165).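 Also: viability of MM1S multiple myeloma cells under basal unstimulated conditions; test concentration not given here.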 Particulars: higher = more signal.
Assay [15] is described as follows: calcein-AM signal in unstimulated myeloma cells – cell-based, calcein-AM fluorescence, 48 h, PK04 Diversity Set, profiling panel (AID 1166).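 Also: cells grown under basal conditions without added stimulus; test concentration not given here.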 To be noted: RPMI8226 myeloma viability, higher = more signal.
Assay [16] can be described thus: JC-1 mitochondrial signal, unstimulated HepG2 cells – cell-based, JC-1 fluorescence, 24 h, 100 nL compound, profiling panel (AID 1167). Also: test concentration not given here. Particulars: HepG2 mitochondrial potential, higher = more signal.
Assay [17] is described as follows: JC-1 mitochondrial signal, unstimulated adipocytes – cell-based, JC-1 fluorescence, 3T3-L1 adipocytes, 24 h, 100 nL compound, profiling panel (AID 1168). Also: test concentration not given here. To be noted: JC-1 mitochondrial fluorescence, higher = more signal, called active from +8 up or from −8 down.
A short description of assay [18]: JC-1 mitochondrial signal, unstimulated myeloma cells – cell-based, JC-1 fluorescence, RPMI8226, 24 h, 100 nL compound, profiling panel (AID 1169). Also: test concentration not given here. To be noted: JC-1 mitochondrial potential fluorescence, higher = more signal.
Assay [19] can be described thus: JC-1 mitochondrial signal, unstimulated MM1S myeloma – cell-based, JC-1 fluorescence, 24 h, 100 nL compound, profiling panel (AID 1170). Also: test concentration not given here. To be noted: MM1S mitochondrial potential, higher = more signal.
Assay [20] in a line: resazurin metabolic signal in A549 cells – cell-based, resazurin fluorescence, 24 h, PK04 Diversity Set, profiling panel (AID 1171). Also: test concentration not given here. To be noted: A549 viability, higher = more signal, called active from +8 up or from −8 down. A general note: Alamar Blue is a resazurin reagent that responds to reducing activity.

Chain of NADPH oxidase 2 (Homo sapiens) (P04839 whole entry, looked up): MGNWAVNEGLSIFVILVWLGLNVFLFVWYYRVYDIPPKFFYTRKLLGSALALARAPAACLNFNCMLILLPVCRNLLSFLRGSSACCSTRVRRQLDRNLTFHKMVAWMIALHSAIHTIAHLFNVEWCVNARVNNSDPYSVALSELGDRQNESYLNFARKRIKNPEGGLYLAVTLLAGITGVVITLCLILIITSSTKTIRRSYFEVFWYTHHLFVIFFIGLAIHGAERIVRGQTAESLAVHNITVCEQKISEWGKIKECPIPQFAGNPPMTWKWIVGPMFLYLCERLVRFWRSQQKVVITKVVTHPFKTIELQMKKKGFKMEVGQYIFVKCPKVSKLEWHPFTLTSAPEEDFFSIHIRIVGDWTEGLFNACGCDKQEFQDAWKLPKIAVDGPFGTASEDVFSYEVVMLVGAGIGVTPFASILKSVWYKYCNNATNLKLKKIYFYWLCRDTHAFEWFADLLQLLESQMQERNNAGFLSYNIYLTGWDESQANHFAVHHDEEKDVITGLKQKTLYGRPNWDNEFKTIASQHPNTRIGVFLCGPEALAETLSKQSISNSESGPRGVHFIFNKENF
Chain of NADPH oxidase 5 (Homo sapiens) (Q96PH1 whole entry, looked up): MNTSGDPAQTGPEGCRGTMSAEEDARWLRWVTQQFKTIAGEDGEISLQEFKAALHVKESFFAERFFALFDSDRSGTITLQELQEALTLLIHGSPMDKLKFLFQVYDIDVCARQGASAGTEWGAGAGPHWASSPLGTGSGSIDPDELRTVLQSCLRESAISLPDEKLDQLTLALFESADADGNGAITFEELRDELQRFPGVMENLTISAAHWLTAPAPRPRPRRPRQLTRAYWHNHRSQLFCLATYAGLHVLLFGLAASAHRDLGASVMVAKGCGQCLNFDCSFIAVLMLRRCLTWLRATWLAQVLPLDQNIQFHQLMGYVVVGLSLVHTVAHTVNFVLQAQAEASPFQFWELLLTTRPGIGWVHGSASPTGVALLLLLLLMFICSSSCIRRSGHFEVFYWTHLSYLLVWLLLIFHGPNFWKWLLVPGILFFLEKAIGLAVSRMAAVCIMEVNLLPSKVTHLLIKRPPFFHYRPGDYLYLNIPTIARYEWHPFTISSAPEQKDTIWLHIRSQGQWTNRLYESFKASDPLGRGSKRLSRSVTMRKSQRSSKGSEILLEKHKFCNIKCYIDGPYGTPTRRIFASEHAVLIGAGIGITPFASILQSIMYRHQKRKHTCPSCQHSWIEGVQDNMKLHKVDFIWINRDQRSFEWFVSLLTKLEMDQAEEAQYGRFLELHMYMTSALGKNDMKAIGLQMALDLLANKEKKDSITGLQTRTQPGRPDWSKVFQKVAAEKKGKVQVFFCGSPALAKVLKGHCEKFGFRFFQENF
Chain of NADPH oxidase 4 (Homo sapiens) (Q9NPH5 whole entry, looked up): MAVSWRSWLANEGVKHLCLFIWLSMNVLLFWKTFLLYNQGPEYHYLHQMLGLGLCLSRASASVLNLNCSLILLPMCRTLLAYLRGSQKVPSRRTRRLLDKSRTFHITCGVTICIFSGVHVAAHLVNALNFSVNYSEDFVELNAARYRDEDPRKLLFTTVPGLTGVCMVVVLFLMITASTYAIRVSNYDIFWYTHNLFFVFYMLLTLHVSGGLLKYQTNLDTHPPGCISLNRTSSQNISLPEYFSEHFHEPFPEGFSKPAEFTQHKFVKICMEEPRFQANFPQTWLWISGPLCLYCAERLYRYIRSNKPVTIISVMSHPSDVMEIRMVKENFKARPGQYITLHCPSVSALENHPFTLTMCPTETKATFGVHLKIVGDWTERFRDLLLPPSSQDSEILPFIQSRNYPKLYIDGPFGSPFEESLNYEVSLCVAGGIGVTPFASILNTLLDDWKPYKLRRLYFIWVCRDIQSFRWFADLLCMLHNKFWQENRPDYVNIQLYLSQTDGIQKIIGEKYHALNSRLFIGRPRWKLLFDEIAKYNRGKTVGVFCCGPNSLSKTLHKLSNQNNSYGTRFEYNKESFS

Consider `COCCOC(=O)N1C(=O)[C@@]2(c3cc(C#CC4=CCCCC4)ccc31)[C@H](C(=O)Nc1nc3ccccc3s1)[C@H]1C(=O)O[C@H](c3ccccc3)[C@H](c3ccccc3)N1[C@@H]2c1ccc(O)cc1`, for which the z-score in assay [1] was -0.61 (inactive); in assay [3], 0.141 (inactive); in assay [4] it was 0.524 (inactive); in assay [5], -0.0845 (inactive); in assay [6] it was 1.2 (inactive); in assay [7], -0.123. Moreover, the z-score was 0.843 (inactive) in assay [8]; -0.44 (inactive) in assay [9]; 0.759 in assay [10]; 0.427 in assay [11]; 0.217 in assay [12]; 0.0981 in assay [13]. Also, the z-score is -1.79 in assay [14]; -1.62 in assay [15]; -3.16 in assay [16]; -0.762 (inactive) in [17]; -0.404 in assay [18]; -0.54 in [19]. Further, the z-score in [20] was -0.353 (inactive). The molecule further had a composite z-score in assay [2] of 0.103.

As to `CCCC=C(CCC)[C@@H](NC(=O)c1cccs1)c1ccc(C(=O)OC)cc1`, the z-score is -1.24 (inactive) in [1]; -1.3 (inactive) in [3]; -0.864 (inactive) in [4]; -1.72 (inactive) in assay [5]; -1.27 (inactive) in assay [6]; 1.28 in [7]. Also, the z-score is 0.0754 (inactive) in assay [8]; 1.74 (inactive) in assay [9]; 2.06 in [10]; 0.126 in assay [11]; -0.302 in assay [12]; -0.125 in assay [13]. Also, the z-score in assay [14] was 0.388; in assay [15] it was 0.45; in assay [16], -0.115; in assay [17], -0.0911 (inactive); in [18] it was 0.973; in assay [19], -0.997. Also, the z-score in [20] is 0.902 (inactive). The same molecule returned a composite z-score in assay [2] of 0.911.

Regarding `CC(C)[Si]1(C(C)C)OCc2cc(C3CC3)nc(-c3ccc(Oc4ccccc4)cc3)c21`, the z-score in assay [1] is -0.367 (inactive); in [3], 2.58 (inactive); in assay [4], 1.8 (inactive); in assay [5], 0.508 (inactive); in [6], 1.29 (inactive); in assay [7], -0.389. In addition, the z-score in assay [8] was 1.11 (inactive); in assay [9], 0.344 (inactive); in assay [10], 0.322; in [11] it was 1.25; in assay [12], 0.676; in assay [13] it was 0.468. Moreover, the z-score in assay [14] was -0.795; in assay [15], -1.94; in assay [16], -2.33; in [17], 0.138 (inactive); in assay [18], -0.989; in [19], 0.196. Also, the z-score in [20] is 2.94 (inactive). In addition, the composite z-score in [2] is -0.284.

Take `O=c1cccc(-c2ccc([N+](=O)[O-])cc2)o1`: the z-score in assay [1] is 0.609 (inactive); in [3] it was 0.687 (inactive); in assay [4], -0.129 (inactive); in [5], 0.0448 (inactive); in assay [6] it was -1.08 (inactive); in assay [7], 0.248. Further, the z-score in assay [8] is 0.304 (inactive); in assay [9] it was 0.542 (inactive); in [10] it was 0.0589; in [11] it was 0.419; in [12] it was 0.294; in assay [13], 0.273. Also, the z-score is -0.369 in assay [14]; -0.308 in [15]; 0.302 in [16]; 0.543 (inactive) in assay [17]; 0.379 in assay [18]; -1.01 in assay [19]. Moreover, the z-score in assay [20] is -0.0447 (inactive). This molecule also had a composite z-score in assay [2] of -0.241.

Turning to `COc1cc(C(O)C2C=CC3C(=O)N(C)C(=O)C3N2Nc2ccccc2)cc(OC)c1OC` (stereo not given), the z-score is -0.283 (inactive) in assay [1]; 1.28 (inactive) in assay [3]; 1.01 (inactive) in assay [4]; 0.508 (inactive) in assay [5]; 1.07 (inactive) in assay [6]; -0.802 in assay [7]. Also, the z-score was -1.41 (inactive) in [8]; -2.12 (inactive) in assay [9]; -2.14 in assay [10]; 0.212 in assay [11]; 0.555 in assay [12]; -0.0987 in assay [13]. In addition, the z-score in assay [14] is 0.0355; in assay [15], 0.438; in assay [16], -0.349; in assay [17], -0.604 (inactive); in [18], 0.221; in assay [19] it was -0.471. In addition, the z-score in [20] is 0.144 (inactive). The composite z-score in assay [2] was 0.923.

As for `COc1ccc([Si](C)(C)[C@H]2[C@H](CC(=O)N3CCC[C@H]3CO)O[C@@]3(C(=O)N(Cc4ccc(N5CCOC5=O)cc4)c4ccccc43)[C@@H]2C)cc1`, the z-score is 0.397 (inactive) in assay [1]; 9.5 (active) in assay [3]; 1.8 (inactive) in [4]; 0.088 (inactive) in [5]; 0.746 (inactive) in [6]; 0.0491 in [7]. Also, the z-score in assay [8] was 1.94 (inactive); in assay [9], -0.0662 (inactive); in assay [10], 3.78; in assay [11], -0.585; in [12] it was 0.722; in assay [13], -0.557. The z-score is -2.27 in [14]; -3.98 in [15]; 2.41 in [16]; 0.388 (inactive) in [17]; -1.06 in assay [18]; -0.325 in [19]. Moreover, the z-score in [20] was 0.0083 (inactive). This molecule returned a composite z-score in [2] of 0.298.

For `C=CCC(OC(C)=O)[C@@H]1[C@@H](N(Cc2cccc3ccccc23)C(=O)Cc2ccc(OC)cc2)c2cc(OCCCO)ccc2N1C(=O)c1ccc(-c2ccccc2)cc1` (stereo not given in full), the z-score was -0.62 (inactive) in [1]; 0.0926 (inactive) in [3]; 0.299 (inactive) in assay [4]; -0.278 (inactive) in assay [5]; 0.263 (inactive) in assay [6]; 0.0614 in assay [7]. Further, the z-score in assay [8] was -1.33 (inactive); in [9] it was -0.257 (inactive); in [10], -1.21; in assay [11], -0.433; in assay [12] it was 1.12; in assay [13] it was 0.256. Besides, the z-score in [14] is -0.47; in [15], 0.0509; in assay [16], 2.36; in assay [17] it was 0.286 (inactive); in [18], 0.0206; in [19] it was 0.621. In addition, in assay [20], the z-score was 0.48 (inactive). The molecule further displayed a composite z-score in assay [2] of 0.0429.

`Cc1ccc(C(C)CC(O)C2C=CC3C(=O)N(c4ccccc4)C(=O)C3N2Nc2ccccc2)o1` (stereo not given): the z-score in [1] is -1.13 (inactive); in [3], 4.07 (inactive); in assay [4], 1 (inactive); in [5], -0.0498 (inactive); in assay [6], -0.374 (inactive); in assay [7] it was 2.07. The z-score was -3.07 (inactive) in assay [8]; -5.71 (inactive) in assay [9]; -4.91 in [10]; -0.0446 in assay [11]; 0.001 in assay [12]; 0.179 in [13]. Moreover, the z-score in assay [14] was -0.559; in assay [15] it was -1.69; in assay [16], -1.64; in assay [17], -0.279 (inactive); in assay [18] it was -0.178; in assay [19], -1.71. Besides, the z-score in [20] was -0.706 (inactive). Besides, in assay [2], the composite z-score was determined as 0.738.
